Results on seven sequences are retold here after paper PMC7862700, “An all-to-all approach to the identification of sequence-specific readers for epigenetic DNA modifications on cytosine”.

Assay in all cases: DAPPL (digital affinity profiling via proximity ligation, sequencing); 10 mM Tris-HCl pH 7.5, 50 mM NaCl, 1 mM DTT, 4% glycerol, room temperature, 30 min; GST-TFs on glutathione beads, 16-mer random dsDNA library, 0.1% formaldehyde crosslink after washing; high values mean tight binding
Holding throughout (conditions): protein: recombinant; tags: N-terminal GST; dsDNA, one strand shown

One test deals with T1, FLI1 (Homo sapiens, UniProt Q01543 1-452).
T1 sequence: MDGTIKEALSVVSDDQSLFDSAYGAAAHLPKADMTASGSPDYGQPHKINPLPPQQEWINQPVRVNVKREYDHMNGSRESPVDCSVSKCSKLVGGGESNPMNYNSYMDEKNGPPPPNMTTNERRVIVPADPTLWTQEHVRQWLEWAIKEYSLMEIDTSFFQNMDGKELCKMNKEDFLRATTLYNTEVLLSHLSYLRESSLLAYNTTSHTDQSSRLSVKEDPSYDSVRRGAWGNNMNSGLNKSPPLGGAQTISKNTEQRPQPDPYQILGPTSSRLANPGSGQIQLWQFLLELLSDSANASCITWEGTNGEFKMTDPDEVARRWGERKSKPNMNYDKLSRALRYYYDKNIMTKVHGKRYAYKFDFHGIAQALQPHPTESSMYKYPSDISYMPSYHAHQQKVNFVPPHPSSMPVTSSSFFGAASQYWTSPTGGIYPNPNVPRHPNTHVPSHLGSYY
The essentials: (§1)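 After expression in yeast as GST fusions, human transcription factors were bound to glutathione beads, DNA-barcoded and mixed with a tag-only sample. The pools were incubated with 200 nmole of a 16-mer random double-stranded DNA library in Tris/NaCl/DTT/glycerol buffer (30 min, room temperature), washed and crosslinked with 0.1% formaldehyde. Proximity ligation with BsaI/T4 ligase ran for 1 h at 37 °C, before PCR amplification and sequencing on an Illumina NextSeq500. Binding signal is a hexamer's read frequency for a factor divided by its frequency for the tag-only sample.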

A further test addresses T2, ELK1 (Homo sapiens, UniProt P19419 1-428).
T2 sequence: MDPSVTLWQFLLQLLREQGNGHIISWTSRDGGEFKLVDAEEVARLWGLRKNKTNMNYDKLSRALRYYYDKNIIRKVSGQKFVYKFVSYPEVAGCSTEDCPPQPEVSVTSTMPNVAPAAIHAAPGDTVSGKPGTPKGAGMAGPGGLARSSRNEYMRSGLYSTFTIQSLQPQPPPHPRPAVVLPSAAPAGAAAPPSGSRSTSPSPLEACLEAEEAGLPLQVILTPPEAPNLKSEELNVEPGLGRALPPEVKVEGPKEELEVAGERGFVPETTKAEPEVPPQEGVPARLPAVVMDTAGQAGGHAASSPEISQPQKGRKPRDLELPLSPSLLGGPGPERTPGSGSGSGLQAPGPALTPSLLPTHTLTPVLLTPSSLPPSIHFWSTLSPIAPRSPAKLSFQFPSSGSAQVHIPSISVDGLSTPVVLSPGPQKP
The essentials: as §1

The target of a further test is T3, GABPA (Homo sapiens, UniProt Q06546 1-454).
T3 sequence: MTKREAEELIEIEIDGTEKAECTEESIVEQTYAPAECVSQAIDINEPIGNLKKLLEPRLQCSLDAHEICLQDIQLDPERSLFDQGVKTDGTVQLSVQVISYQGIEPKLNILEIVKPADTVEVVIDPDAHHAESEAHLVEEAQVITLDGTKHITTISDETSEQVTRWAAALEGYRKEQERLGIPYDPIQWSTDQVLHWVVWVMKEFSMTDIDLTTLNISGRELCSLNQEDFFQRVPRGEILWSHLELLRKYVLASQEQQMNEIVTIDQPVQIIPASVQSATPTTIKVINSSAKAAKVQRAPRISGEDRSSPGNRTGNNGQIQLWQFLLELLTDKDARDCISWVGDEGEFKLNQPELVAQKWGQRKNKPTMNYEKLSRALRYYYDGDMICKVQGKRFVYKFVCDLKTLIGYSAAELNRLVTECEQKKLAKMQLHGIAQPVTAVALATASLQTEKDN
The essentials:
as §1

The target in the next test is T4, ERG (Homo sapiens, UniProt P11308 1-479).
T4 sequence: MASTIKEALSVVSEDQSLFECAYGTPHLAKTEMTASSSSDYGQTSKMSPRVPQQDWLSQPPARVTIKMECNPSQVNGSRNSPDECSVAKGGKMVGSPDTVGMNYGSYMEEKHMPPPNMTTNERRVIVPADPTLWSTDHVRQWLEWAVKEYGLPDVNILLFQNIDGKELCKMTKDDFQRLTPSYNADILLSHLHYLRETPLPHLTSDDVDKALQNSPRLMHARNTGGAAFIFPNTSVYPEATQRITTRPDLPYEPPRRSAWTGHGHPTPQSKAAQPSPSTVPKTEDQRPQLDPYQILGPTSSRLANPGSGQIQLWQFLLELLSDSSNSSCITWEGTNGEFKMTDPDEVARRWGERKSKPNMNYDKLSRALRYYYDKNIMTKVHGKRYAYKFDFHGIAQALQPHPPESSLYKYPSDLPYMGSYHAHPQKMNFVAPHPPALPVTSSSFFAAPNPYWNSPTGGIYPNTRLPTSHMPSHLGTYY
Summed up: as §1

A further test has as its target ELF1 (Homo sapiens, UniProt P32519 1-619). The essentials:
as §1

The next test concerns the target T5, EHF (Homo sapiens, UniProt Q9NZC4 1-300).
T5 sequence: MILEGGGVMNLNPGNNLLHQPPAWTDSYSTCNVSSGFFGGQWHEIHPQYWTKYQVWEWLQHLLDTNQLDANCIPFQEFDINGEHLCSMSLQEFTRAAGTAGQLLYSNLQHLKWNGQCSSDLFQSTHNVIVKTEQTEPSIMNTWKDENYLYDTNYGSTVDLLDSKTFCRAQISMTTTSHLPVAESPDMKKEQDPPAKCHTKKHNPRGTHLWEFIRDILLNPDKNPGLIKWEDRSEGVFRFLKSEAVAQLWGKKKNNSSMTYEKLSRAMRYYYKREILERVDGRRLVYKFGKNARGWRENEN
Summed up:
as §1

Another test has as its target SPI1 (Homo sapiens, UniProt P17947 1-270). Summed up: as §1
A further test addresses SPIB (Homo sapiens, UniProt Q01892 1-262). The essentials:
as §1

In the next test the target is T6, ELK3 (Homo sapiens, UniProt P41970 1-407).
T6 sequence: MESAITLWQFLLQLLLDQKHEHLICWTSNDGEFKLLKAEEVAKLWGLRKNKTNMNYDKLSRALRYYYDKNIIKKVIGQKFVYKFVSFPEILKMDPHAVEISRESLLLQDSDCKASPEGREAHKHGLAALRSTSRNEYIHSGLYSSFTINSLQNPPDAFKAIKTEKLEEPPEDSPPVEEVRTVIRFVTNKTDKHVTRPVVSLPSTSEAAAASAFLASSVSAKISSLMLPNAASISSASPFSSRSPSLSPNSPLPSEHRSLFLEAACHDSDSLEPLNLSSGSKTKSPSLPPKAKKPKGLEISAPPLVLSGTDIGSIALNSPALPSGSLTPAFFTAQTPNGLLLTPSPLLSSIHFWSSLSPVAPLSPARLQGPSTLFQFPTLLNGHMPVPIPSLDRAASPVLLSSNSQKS
The essentials:
as §1

Chain of ELF1 (P32519 whole entry): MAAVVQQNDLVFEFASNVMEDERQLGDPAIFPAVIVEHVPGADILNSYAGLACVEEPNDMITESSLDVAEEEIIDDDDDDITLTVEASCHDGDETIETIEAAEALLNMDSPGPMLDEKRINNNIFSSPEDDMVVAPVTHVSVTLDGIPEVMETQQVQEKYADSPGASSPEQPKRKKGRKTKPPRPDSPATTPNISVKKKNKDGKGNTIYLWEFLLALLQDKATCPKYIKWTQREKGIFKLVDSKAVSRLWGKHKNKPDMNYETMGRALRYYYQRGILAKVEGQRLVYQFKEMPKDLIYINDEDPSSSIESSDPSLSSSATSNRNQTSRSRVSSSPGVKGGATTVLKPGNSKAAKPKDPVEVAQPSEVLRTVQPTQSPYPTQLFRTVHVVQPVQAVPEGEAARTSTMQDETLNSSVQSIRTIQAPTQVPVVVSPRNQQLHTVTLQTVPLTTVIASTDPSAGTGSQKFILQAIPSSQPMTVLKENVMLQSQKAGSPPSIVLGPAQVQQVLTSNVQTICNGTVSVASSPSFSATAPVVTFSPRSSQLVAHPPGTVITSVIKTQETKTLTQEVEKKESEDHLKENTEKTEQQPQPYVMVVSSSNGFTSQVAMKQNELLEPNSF
Chain of SPIB (Q01892 whole entry): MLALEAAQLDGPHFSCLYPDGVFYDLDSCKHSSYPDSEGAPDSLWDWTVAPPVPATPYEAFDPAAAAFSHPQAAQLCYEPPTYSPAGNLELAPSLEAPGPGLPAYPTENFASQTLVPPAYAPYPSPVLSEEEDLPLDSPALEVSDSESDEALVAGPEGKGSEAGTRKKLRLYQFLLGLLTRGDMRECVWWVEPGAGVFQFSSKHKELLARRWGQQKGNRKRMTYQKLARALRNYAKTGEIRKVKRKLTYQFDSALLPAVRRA

Take TTTACC: the binding signal with FLI1 was 1.28 fold enrichment (6-mer frequency, TF over GST control); with ELK1, 1.2 fold enrichment (6-mer frequency, TF over GST control); with GABPA, 1.24 fold enrichment (6-mer frequency, TF over GST control); with ERG, 1.18 fold enrichment (6-mer frequency, TF over GST control); in the test with ELF1 it was 1.23 fold enrichment (6-mer frequency, TF over GST control); with EHF, 1.31 fold enrichment (6-mer frequency, TF over GST control). Besides, the binding signal was 1.17 fold enrichment (6-mer frequency, TF over GST control) with SPI1; 1.21 fold enrichment (6-mer frequency, TF over GST control) with SPIB; 1.37 fold enrichment (6-mer frequency, TF over GST control) in the test with ELK3.
In the case of TTCGAG, the binding signal in the test with FLI1 was 1.18 fold enrichment (6-mer frequency, TF over GST control); in the test with ELK1, 1.23 fold enrichment (6-mer frequency, TF over GST control); with GABPA, 1.31 fold enrichment (6-mer frequency, TF over GST control); with ERG, 1.14 fold enrichment (6-mer frequency, TF over GST control); with ELF1, 1.25 fold enrichment (6-mer frequency, TF over GST control); with EHF, 1.19 fold enrichment (6-mer frequency, TF over GST control). In addition, the binding signal in the test with SPI1 is 1.21 fold enrichment (6-mer frequency, TF over GST control); with SPIB, 1.31 fold enrichment (6-mer frequency, TF over GST control); with ELK3 it was 1.3 fold enrichment (6-mer frequency, TF over GST control).
As to AGAAAT, the binding signal with FLI1 is 1.05 fold enrichment (6-mer frequency, TF over GST control); with ELK1, 1.13 fold enrichment (6-mer frequency, TF over GST control); with GABPA, 1.17 fold enrichment (6-mer frequency, TF over GST control); with ERG, 1.1 fold enrichment (6-mer frequency, TF over GST control); with ELF1, 1.15 fold enrichment (6-mer frequency, TF over GST control); with EHF, 1.16 fold enrichment (6-mer frequency, TF over GST control). In addition, the binding signal in the test with SPI1 is 1.16 fold enrichment (6-mer frequency, TF over GST control); with SPIB, 1.11 fold enrichment (6-mer frequency, TF over GST control); in the test with ELK3 it was 1.2 fold enrichment (6-mer frequency, TF over GST control).
In the case of CACGAC, the binding signal with FLI1 was 1.27 fold enrichment (6-mer frequency, TF over GST control); in the test with ELK1, 1.29 fold enrichment (6-mer frequency, TF over GST control); in the test with GABPA it was 1.33 fold enrichment (6-mer frequency, TF over GST control); with ERG it was 1.22 fold enrichment (6-mer frequency, TF over GST control); with ELF1 it was 1.21 fold enrichment (6-mer frequency, TF over GST control); in the test with EHF, 1.28 fold enrichment (6-mer frequency, TF over GST control). Besides, the binding signal was 1.14 fold enrichment (6-mer frequency, TF over GST control) with SPI1; 1.23 fold enrichment (6-mer frequency, TF over GST control) in the test with SPIB; 1.29 fold enrichment (6-mer frequency, TF over GST control) in the test with ELK3.
Turning to GATGAA, the binding signal was 1.23 fold enrichment (6-mer frequency, TF over GST control) with FLI1; 1.26 fold enrichment (6-mer frequency, TF over GST control) with ELK1; 1.2 fold enrichment (6-mer frequency, TF over GST control) with GABPA; 1.17 fold enrichment (6-mer frequency, TF over GST control) in the test with ERG; 1.18 fold enrichment (6-mer frequency, TF over GST control) with ELF1; 1.15 fold enrichment (6-mer frequency, TF over GST control) with EHF. Moreover, the binding signal in the test with SPI1 is 1.1 fold enrichment (6-mer frequency, TF over GST control); with SPIB it was 1.24 fold enrichment (6-mer frequency, TF over GST control); in the test with ELK3, 1.11 fold enrichment (6-mer frequency, TF over GST control).
As for CGAAAA, the binding signal with FLI1 was 1.07 fold enrichment (6-mer frequency, TF over GST control); in the test with ELK1 it was 1.07 fold enrichment (6-mer frequency, TF over GST control); with GABPA, 1.17 fold enrichment (6-mer frequency, TF over GST control); with ERG, 1.06 fold enrichment (6-mer frequency, TF over GST control); with ELF1 it was 1.05 fold enrichment (6-mer frequency, TF over GST control); with EHF, 1.14 fold enrichment (6-mer frequency, TF over GST control). The binding signal in the test with SPI1 was 1.1 fold enrichment (6-mer frequency, TF over GST control); with SPIB it was 1.04 fold enrichment (6-mer frequency, TF over GST control); with ELK3, 1.01 fold enrichment (6-mer frequency, TF over GST control).
ACTGGC: the binding signal in the test with FLI1 was 1.26 fold enrichment (6-mer frequency, TF over GST control); in the test with ELK1, 1.12 fold enrichment (6-mer frequency, TF over GST control); with GABPA, 1.22 fold enrichment (6-mer frequency, TF over GST control); with ERG it was 1.11 fold enrichment (6-mer frequency, TF over GST control); in the test with ELF1, 1.18 fold enrichment (6-mer frequency, TF over GST control); with EHF, 1.1 fold enrichment (6-mer frequency, TF over GST control). Besides, the binding signal with SPI1 was 1.22 fold enrichment (6-mer frequency, TF over GST control); with SPIB it was 1.15 fold enrichment (6-mer frequency, TF over GST control); in the test with ELK3, 1.21 fold enrichment (6-mer frequency, TF over GST control).
